What all share (assay): DAPPL (digital affinity profiling via proximity ligation, sequencing); 10 mM Tris-HCl pH 7.5, 50 mM NaCl, 1 mM DTT, 4% glycerol, room temperature, 30 min; GST-TFs on glutathione beads, 16-mer random dsDNA library, 0.1% formaldehyde crosslink after washing; high values mean tight binding
Common to all, as to settings: protein: recombinant; tags: N-terminal GST; dsDNA, one strand shown

One assay concerns the target T1, FLI1 (Homo sapiens, UniProt Q01543 1-452).
T1 sequence: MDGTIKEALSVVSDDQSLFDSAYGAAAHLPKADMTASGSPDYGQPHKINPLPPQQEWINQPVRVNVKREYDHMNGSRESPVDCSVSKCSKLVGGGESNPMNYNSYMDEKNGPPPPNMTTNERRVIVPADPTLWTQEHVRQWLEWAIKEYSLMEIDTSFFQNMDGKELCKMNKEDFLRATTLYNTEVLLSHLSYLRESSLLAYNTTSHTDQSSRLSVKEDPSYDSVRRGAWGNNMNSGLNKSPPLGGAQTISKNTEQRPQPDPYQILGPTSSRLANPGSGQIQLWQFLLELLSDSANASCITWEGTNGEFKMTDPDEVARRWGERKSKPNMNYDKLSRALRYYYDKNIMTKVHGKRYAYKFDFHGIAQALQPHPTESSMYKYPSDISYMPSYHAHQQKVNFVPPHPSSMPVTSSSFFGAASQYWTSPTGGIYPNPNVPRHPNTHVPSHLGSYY
Put shortly:
(§1)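 Binding signal is given per hexamer as its read frequency for a factor divided by its frequency in the tag-only sample. GST-fused human transcription factors were expressed in yeast, captured on glutathione beads, barcoded with DNA and pooled with that sample, then incubated with 200 nmole of a 16-mer random double-stranded DNA library in Tris/NaCl/DTT/glycerol buffer for 30 min at room temperature. The pools were then washed, crosslinked, proximity-ligated, amplified by PCR and sequenced on an Illumina NextSeq500.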

Another assay addresses T2, ELK1 (Homo sapiens, UniProt P19419 1-428).
T2 sequence: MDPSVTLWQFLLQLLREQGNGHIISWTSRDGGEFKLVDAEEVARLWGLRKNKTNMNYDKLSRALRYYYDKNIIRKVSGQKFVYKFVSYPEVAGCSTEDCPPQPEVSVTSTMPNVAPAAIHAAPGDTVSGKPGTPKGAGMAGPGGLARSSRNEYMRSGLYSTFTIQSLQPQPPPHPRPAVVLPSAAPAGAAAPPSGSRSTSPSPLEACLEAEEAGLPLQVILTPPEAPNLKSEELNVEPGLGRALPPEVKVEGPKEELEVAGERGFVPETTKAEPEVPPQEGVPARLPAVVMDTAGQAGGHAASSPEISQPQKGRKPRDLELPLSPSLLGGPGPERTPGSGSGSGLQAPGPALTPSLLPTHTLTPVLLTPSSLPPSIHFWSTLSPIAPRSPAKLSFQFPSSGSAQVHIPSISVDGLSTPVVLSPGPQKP
A digest of the protocol: as §1

The target in a further assay is T3, GABPA (Homo sapiens, UniProt Q06546 1-454).
T3 sequence: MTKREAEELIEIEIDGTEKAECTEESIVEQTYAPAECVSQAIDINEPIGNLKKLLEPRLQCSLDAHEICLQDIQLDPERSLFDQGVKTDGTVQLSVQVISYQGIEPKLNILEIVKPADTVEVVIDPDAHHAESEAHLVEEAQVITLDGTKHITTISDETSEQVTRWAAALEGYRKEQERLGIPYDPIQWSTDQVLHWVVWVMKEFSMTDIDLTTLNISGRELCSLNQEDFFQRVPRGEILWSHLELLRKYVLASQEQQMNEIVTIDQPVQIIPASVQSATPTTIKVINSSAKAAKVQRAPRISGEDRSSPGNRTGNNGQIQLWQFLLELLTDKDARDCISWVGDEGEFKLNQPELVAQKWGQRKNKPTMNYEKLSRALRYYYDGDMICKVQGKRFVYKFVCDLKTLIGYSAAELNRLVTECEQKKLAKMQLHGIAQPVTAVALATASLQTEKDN
A digest of the protocol: as §1

In a further assay the target is T4, ERG (Homo sapiens, UniProt P11308 1-479).
T4 sequence: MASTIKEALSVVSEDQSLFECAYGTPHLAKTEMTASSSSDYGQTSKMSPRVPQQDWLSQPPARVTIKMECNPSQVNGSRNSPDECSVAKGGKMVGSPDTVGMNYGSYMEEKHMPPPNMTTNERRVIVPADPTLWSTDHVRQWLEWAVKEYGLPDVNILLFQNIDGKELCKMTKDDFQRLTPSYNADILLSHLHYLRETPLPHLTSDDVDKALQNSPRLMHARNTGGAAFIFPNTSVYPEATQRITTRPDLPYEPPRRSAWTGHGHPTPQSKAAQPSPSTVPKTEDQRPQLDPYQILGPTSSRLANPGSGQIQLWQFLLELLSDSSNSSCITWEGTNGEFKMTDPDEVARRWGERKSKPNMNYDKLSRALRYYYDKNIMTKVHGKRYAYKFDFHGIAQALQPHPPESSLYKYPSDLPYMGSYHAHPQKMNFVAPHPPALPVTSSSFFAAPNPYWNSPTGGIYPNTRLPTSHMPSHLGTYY
Put shortly: as §1

The target in the next assay is ELF1 (Homo sapiens, UniProt P32519 1-619). Put shortly: as §1
Another assay concerns the target T5, EHF (Homo sapiens, UniProt Q9NZC4 1-300).
T5 sequence: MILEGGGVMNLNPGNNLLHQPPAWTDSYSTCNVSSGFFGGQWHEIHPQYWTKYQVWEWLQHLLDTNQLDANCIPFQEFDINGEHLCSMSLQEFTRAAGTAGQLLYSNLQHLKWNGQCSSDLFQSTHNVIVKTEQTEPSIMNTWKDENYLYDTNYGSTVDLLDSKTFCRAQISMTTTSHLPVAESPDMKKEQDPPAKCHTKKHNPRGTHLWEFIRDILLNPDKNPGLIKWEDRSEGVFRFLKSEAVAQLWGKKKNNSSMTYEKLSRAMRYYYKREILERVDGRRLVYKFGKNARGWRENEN
A digest of the protocol: as §1

The target of another assay is SPI1 (Homo sapiens, UniProt P17947 1-270). A digest of the protocol: as §1
The target of the next assay is SPIB (Homo sapiens, UniProt Q01892 1-262). Put shortly:
as §1

For another assay, the target named is T6, ELK3 (Homo sapiens, UniProt P41970 1-407).
T6 sequence: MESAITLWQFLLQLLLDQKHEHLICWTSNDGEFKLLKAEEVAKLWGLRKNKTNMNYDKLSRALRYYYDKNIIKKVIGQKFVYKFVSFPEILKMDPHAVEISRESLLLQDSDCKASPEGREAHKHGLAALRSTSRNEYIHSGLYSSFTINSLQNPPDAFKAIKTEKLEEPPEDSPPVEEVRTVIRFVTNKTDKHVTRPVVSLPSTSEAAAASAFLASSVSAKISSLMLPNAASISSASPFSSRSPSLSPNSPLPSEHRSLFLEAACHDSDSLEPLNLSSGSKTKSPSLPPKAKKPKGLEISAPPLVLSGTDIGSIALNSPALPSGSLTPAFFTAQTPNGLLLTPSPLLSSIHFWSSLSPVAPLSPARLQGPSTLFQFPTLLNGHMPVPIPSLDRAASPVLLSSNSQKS
A digest of the protocol: as §1

In another assay the target is T7, FEV (Homo sapiens, UniProt Q99581 1-238).
T7 sequence: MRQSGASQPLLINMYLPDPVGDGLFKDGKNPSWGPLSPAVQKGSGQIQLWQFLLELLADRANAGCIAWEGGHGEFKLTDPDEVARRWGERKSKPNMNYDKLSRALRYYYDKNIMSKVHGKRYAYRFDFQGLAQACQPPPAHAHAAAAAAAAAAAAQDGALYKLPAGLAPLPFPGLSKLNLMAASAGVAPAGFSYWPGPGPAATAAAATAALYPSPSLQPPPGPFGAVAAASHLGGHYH
A digest of the protocol: as §1

For another assay, the target named is ETV5 (Homo sapiens, UniProt P41161 1-510). Put shortly: as §1
The next assay concerns the target T8, SPIC (Homo sapiens, UniProt Q8N5J4 1-248).
T8 sequence: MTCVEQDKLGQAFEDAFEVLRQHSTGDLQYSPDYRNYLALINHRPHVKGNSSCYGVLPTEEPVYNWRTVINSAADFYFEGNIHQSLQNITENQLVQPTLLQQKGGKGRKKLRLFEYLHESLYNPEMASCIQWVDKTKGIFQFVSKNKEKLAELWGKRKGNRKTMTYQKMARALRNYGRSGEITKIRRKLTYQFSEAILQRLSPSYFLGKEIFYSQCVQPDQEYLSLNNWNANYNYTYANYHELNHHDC
Put shortly:
as §1

In a further assay the target is ELF4 (Homo sapiens, UniProt Q99607 1-663). A digest of the protocol: as §1
Another assay concerns the target T9, ELK4 (Homo sapiens, UniProt P28324-2 1-405).
T9 sequence: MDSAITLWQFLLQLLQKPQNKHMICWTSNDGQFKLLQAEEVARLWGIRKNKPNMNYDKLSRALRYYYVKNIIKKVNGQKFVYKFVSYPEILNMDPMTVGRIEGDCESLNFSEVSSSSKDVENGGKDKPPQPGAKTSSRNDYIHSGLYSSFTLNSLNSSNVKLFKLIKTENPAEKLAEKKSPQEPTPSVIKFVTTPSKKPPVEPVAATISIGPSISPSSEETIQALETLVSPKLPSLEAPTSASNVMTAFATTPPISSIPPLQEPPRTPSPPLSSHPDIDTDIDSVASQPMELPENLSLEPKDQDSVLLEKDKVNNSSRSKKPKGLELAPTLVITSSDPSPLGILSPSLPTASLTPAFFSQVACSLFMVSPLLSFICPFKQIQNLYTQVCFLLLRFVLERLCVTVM
Put shortly: as §1

A further assay deals with T10, ETV2 (Homo sapiens, UniProt O00321 1-342).
T10 sequence: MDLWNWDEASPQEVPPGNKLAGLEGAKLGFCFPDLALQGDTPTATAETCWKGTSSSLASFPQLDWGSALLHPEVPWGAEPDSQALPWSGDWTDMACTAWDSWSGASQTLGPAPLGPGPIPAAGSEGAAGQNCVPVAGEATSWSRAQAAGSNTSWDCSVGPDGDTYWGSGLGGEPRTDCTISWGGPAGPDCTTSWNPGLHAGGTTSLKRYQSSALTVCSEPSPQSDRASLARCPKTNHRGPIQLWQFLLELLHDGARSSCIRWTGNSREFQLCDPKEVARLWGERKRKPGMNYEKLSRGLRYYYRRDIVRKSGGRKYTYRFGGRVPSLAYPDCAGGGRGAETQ
Put shortly: as §1

The target in the next assay is T11, ELF3 (Homo sapiens, UniProt P78545 1-371).
T11 sequence: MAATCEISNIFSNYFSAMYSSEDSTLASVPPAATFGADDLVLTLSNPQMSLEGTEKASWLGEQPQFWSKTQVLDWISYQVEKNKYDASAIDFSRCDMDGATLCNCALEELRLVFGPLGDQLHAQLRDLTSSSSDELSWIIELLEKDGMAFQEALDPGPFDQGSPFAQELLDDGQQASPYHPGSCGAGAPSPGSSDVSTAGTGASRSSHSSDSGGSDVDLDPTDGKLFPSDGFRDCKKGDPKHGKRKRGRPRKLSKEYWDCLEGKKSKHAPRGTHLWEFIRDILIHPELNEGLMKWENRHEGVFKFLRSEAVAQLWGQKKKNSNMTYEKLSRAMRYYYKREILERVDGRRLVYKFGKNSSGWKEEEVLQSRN
A digest of the protocol: as §1

The target in a further assay is CRX (Homo sapiens, UniProt O43186 1-299). A digest of the protocol: as §1
Another assay deals with ETV1 (Homo sapiens, UniProt P50549 1-477). A digest of the protocol: as §1
Chain of ETV1 (P50549 whole entry): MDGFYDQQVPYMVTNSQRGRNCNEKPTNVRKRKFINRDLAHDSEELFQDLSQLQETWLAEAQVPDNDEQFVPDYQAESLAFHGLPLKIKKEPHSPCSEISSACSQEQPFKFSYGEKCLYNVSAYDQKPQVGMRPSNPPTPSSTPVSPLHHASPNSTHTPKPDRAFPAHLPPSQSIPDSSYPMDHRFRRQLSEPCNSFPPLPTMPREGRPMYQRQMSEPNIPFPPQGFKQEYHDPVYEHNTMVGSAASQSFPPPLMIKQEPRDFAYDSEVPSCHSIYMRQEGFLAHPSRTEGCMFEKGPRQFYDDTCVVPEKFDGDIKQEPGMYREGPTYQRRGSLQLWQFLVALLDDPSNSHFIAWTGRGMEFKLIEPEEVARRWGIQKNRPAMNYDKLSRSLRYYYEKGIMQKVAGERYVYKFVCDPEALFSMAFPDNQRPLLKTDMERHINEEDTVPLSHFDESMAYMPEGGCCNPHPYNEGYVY

Chain of ELF1 (P32519 whole entry): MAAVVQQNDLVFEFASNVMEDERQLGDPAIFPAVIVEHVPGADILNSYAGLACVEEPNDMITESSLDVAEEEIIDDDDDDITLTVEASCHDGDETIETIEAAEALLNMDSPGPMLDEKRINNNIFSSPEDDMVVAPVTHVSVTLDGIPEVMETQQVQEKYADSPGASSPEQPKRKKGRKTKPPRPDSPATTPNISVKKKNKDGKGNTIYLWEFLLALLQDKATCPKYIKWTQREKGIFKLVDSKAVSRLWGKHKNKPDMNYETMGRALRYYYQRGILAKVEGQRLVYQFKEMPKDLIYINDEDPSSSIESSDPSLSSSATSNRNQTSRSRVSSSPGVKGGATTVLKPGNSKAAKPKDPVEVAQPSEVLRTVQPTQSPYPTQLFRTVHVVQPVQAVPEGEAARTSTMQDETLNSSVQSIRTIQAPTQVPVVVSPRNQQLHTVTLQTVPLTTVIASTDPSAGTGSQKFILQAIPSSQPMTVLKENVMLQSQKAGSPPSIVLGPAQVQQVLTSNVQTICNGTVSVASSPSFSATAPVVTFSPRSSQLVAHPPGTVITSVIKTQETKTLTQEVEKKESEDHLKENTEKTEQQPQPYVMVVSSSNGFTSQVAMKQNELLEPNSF
Chain of CRX (O43186 whole entry): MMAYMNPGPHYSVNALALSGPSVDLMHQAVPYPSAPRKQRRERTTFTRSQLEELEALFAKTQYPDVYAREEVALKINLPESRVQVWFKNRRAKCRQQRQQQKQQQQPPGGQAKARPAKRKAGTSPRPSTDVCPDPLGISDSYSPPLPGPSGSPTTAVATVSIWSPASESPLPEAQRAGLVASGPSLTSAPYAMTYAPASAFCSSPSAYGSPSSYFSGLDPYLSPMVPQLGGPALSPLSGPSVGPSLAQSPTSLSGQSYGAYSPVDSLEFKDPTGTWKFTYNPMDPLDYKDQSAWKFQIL
Chain of ETV5 (P41161 whole entry): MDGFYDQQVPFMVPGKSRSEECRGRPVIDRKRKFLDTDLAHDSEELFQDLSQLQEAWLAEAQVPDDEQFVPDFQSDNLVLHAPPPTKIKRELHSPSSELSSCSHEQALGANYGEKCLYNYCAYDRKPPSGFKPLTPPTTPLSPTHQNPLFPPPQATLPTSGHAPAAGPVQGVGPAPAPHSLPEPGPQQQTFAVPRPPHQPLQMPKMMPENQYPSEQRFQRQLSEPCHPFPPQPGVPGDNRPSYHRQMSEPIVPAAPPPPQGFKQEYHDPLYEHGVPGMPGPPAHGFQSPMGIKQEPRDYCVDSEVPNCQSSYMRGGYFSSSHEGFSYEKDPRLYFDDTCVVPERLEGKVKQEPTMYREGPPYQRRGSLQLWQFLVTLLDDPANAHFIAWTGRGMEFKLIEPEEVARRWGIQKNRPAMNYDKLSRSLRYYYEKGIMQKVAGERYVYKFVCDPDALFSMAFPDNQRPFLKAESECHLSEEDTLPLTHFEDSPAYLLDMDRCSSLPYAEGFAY
Chain of SPIB (Q01892 whole entry): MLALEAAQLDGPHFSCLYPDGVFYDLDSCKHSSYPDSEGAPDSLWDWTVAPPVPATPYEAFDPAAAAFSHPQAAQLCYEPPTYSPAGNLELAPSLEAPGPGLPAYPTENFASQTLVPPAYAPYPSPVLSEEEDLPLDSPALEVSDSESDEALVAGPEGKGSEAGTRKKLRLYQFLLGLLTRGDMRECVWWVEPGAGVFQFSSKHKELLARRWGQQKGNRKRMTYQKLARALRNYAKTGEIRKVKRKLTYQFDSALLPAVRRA
Chain of ELF4 (Q99607 whole entry): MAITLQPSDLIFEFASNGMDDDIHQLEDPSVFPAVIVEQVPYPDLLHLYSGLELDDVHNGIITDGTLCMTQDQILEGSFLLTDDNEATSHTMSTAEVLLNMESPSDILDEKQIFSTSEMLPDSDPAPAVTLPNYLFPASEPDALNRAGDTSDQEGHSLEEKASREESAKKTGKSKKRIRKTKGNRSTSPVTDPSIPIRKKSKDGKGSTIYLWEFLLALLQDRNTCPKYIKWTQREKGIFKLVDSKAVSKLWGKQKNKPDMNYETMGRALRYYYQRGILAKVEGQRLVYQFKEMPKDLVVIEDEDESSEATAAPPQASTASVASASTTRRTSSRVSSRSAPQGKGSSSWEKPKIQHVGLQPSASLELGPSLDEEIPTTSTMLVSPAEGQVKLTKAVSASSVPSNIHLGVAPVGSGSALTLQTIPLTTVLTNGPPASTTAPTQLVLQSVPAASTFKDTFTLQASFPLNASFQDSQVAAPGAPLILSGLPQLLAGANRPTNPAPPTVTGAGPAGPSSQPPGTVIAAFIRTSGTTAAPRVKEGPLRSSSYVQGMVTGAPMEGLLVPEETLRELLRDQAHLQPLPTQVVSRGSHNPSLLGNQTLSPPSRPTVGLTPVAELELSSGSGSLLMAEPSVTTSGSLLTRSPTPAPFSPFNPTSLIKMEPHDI

As for TTGTTG, the binding signal with FLI1 is 1.03 fold enrichment (6-mer frequency, TF over GST control); in the assay with ELK1, 1.12 fold enrichment (6-mer frequency, TF over GST control); with GABPA it was 1.07 fold enrichment (6-mer frequency, TF over GST control); with ERG it was 1.1 fold enrichment (6-mer frequency, TF over GST control); with ELF1 it was 1.14 fold enrichment (6-mer frequency, TF over GST control); in the assay with EHF, 1.12 fold enrichment (6-mer frequency, TF over GST control). In addition, the binding signal with SPI1 was 1.15 fold enrichment (6-mer frequency, TF over GST control); with SPIB, 1.05 fold enrichment (6-mer frequency, TF over GST control); in the assay with ELK3, 1.12 fold enrichment (6-mer frequency, TF over GST control); with FEV it was 1.01 fold enrichment (6-mer frequency, TF over GST control); with ETV5, 1.08 fold enrichment (6-mer frequency, TF over GST control); with SPIC, 1.19 fold enrichment (6-mer frequency, TF over GST control). The binding signal in the assay with ELF4 was 1.21 fold enrichment (6-mer frequency, TF over GST control); with ELK4 it was 1.19 fold enrichment (6-mer frequency, TF over GST control); with ETV2 it was 1.09 fold enrichment (6-mer frequency, TF over GST control); with ELF3, 1.15 fold enrichment (6-mer frequency, TF over GST control); with CRX, 1.09 fold enrichment (6-mer frequency, TF over GST control); with ETV1 it was 1.21 fold enrichment (6-mer frequency, TF over GST control).

In the case of AAACGG, the binding signal in the assay with FLI1 is 1.17 fold enrichment (6-mer frequency, TF over GST control); in the assay with ELK1, 1.24 fold enrichment (6-mer frequency, TF over GST control); with GABPA it was 1.13 fold enrichment (6-mer frequency, TF over GST control); in the assay with ERG, 1.3 fold enrichment (6-mer frequency, TF over GST control); with ELF1, 1.21 fold enrichment (6-mer frequency, TF over GST control); with EHF, 1.26 fold enrichment (6-mer frequency, TF over GST control). Further, the binding signal is 1.47 fold enrichment (6-mer frequency, TF over GST control) in the assay with SPI1; 1.23 fold enrichment (6-mer frequency, TF over GST control) in the assay with SPIB; 1.22 fold enrichment (6-mer frequency, TF over GST control) with ELK3; 1.42 fold enrichment (6-mer frequency, TF over GST control) with FEV; 1.27 fold enrichment (6-mer frequency, TF over GST control) with ETV5; 1.19 fold enrichment (6-mer frequency, TF over GST control) with SPIC. The binding signal was 1.23 fold enrichment (6-mer frequency, TF over GST control) in the assay with ELF4; 1.19 fold enrichment (6-mer frequency, TF over GST control) in the assay with ELK4; 1.22 fold enrichment (6-mer frequency, TF over GST control) in the assay with ETV2; 1.28 fold enrichment (6-mer frequency, TF over GST control) in the assay with ELF3; 1.01 fold enrichment (6-mer frequency, TF over GST control) with CRX; 1.27 fold enrichment (6-mer frequency, TF over GST control) with ETV1.
